# Results published in PubChem BioAssay (NCATS).
# Several values for one entry are separate records, joined by “and”; a condition that tells them apart may be missing. Equal values may be shown once. Results filed as inconclusive are left out. Activity calls are given as the source filed them. The call rests on the fitted dose curve; in most records, active means well fitted activation curve with a large enough effect in the signal ratio; inconclusive means small, poorly fitted or top-dose-only effect, or a change in a side signal; inactive means flat fitted curve, though single readings scatter; the % refers to the signal ratio.
# Assay: qHTS assay for small molecule activators of the nuclear factor-kappa B (NF-kB) signaling pathway (AID 651749); on activation: series mostly up to about 77 µM; % of control where 0% means no effect
# Conditions: NF-kB-bla ME-180 cells, beta-lactamase FRET ratio, 16 h; activation: hits give high values
# Source text: National Center for Advancing Translational Sciences [NCATS] NIH Chemical Genomics Center [NCGC] U.S. Environmental Protection Agency [EPA] National Institutes of Environmental Health Sciences [NIEHS] National Toxicology Program [NTP] Assay Overview: Transcription factors and their stimulated target gene expression play pivotal roles across many cellular processes including responses to environmental stimuli. Proper regulation of associated pathways is critical to maintain cell health and function. Constitutive activation of transcription factor pathways has been implicated in tumors as it may block cellular functions such as apoptosis and lead to invasion and metastasis. One important transcription factor that stimulates gene expression in response to cytokines, UV radiation, and other stimuli is nuclear factor-kappa B (NF-kB). To measure activation of the NF-kB pathway, the NF-kB-bla ME-180 cell line stably expressed beta-lactamase reporter gene under the regulation of a NF-kB response element was obtained from Invitrogen. This assay allows measurement of the NF-kB pathway activity induced by compounds in a ME-180 cell line. This system quantitates NF-kB activity using a FRET-based assay system where beta-lactamase expression disrupts FRET, allowing for fluorescent measurement of activity.
# Assay Protocol Summary: For toxicology screening, 2,000 cells in 5 uL/well were dispensed into black, clear-bottom 1536-well plates using a Multidrop Combi (Thermo Scientific) dispenser. Following transfer of 23 nL compound or DMSO vehicle by a pin tool, the plates were incubated 16 hr at 37C and 5% CO2.
# Potency means the concentration at half of the fitted maximal effect.
SMILES,activation,Potency
CCCCN(CC)c1c([N+](=O)[O-])cc(C(F)(F)F)cc1[N+](=O)[O-],-1.55% (inactive),–
CC1(C)[C@H](C(=O)O[C@H](C#N)c2cccc(Oc3ccccc3)c2)[C@@H]1/C=C(\Cl)C(F)(F)F,-0.133% (inactive),–
CCOP(=S)(OCC)SC(CCl)N1C(=O)c2ccccc2C1=O (stereo not given),-1.92% (inactive),–
CCC(C)(CC)c1cc(NC(=O)c2c(OC)cccc2OC)on1,-0.691% (inactive),–
CCc1cc(C)cc(CC)c1-c1c(OC(=O)C(C)(C)C)n2n(c1=O)CCOCC2,-1.54% (inactive),–
C=CC(=O)NCO,0.439% (inactive) and -0.866% (inactive),–
O=C(Nc1ccccc1)Nc1ccnc(Cl)c1,-0.762% (inactive),–
CCCCOC(=O)[C@@H](C)Oc1ccc(Oc2ccc(C#N)cc2F)cc1,0.919% (inactive),–
O=C(O[C@@H]1Cc2c(O)cc(O)cc2O[C@@H]1c1cc(O)c(O)c(O)c1)c1cc(O)c(O)c(O)c1,–,12.6 µM (active)
Cc1c(COC(=O)C2C(/C=C(\Cl)C(F)(F)F)C2(C)C)cccc1-c1ccccc1 (stereo not given),1.42% (inactive),–
CCNP(=S)(OC)O/C(C)=C/C(=O)OC(C)C (stereo not given),0.112% (inactive),–
CCNc1nc(NC(C)C)nc(OC)n1,-1.42% (inactive),–
O=P(O)(O)CN(CP(=O)(O)O)CP(=O)(O)O,0.3% (inactive),–
O=C(CCl)c1ccccc1,0.721% (inactive),–
Clc1ccc([C@@]2(Cn3cncn3)C[C@@H](Br)CO2)c(Cl)c1,-2.08% (inactive),–
CSc1nnc(C(C)(C)C)c(=O)n1N,-0.061% (inactive),–
CCOP(OCC)OCC,-0.0576% (inactive),–
CCOP(=S)(OCC)SCC(=O)NC(C)C,0.608% (inactive),–
CCOP(=O)(OCC)OP(=O)(OCC)OCC,-0.353% (inactive),–
Nc1nc(N)nc(N)n1,-1.8% (inactive),–

SMILES,activation,Potency
CCOP(=S)(OCC)Oc1ncn(-c2ccccc2)n1,2.03% (inactive),–
CNC(=O)O/N=C(\SC)C(=O)N(C)C,-1.34% (inactive),–
CC(=NC#N)N(C)Cc1ccc(Cl)nc1,-0.278% (inactive),–
O=[N+]([O-])c1ccc(Nc2ccccc2)cc1,0.166% (inactive),–
COc1cc(Cl)c(OC)cc1Cl,-1.99% (inactive),–
CC(C)(C)C(O)C(Oc1ccc(-c2ccccc2)cc1)n1cncn1 (stereo not given),-1.06% (inactive),–
CCSC(C)CC1CC(=O)C(/C(CC)=N/OC/C=C/Cl)=C(O)C1 (stereo not given),0.614% (inactive),–
O=C(NC(=O)c1c(F)cccc1F)Nc1cc(Cl)c(OC(F)(F)C(F)C(F)(F)F)c(Cl)c1F (stereo not given),4.04% (inactive),–
CC1(C(=O)Nc2ccc(O)c(Cl)c2Cl)CCCCC1,0.744% (inactive),–
CCCCC(CC)COC(=O)Cl (stereo not given),-0.442% (inactive),–
CCCSC(=O)N(CCC)CCC,0.695% (inactive),–
CCOc1cc(C(C)(C)C)ccc1C1COC(c2c(F)cccc2F)=N1 (stereo not given),3.07% (inactive),–
CNC(=O)O/N=C/C(C)(C)S(C)(=O)=O,-1.23% (inactive),–
CS/C(C)=N/OC(=O)N(C)SN(C)C(=O)O/N=C(\C)SC,-0.513% (inactive),–
OC(Cn1cncn1)(c1ccc(F)cc1)c1ccccc1F (stereo not given),0.295% (inactive),–
O=C(NC(=O)c1c(F)cccc1F)Nc1ccc(OC(F)(F)C(F)OC(F)(F)F)c(Cl)c1 (stereo not given),1.61% (inactive),–
CC(C)(C)OOC(C)(C)c1ccc(C(C)(C)OOC(C)(C)C)cc1,0.854% (inactive),–
C/C(=N\C(N)=O)N(C)Cc1ccc(Cl)nc1,-1.01% (inactive),–
N#CN=C1SCCN1Cc1ccc(Cl)nc1,-0.492% (inactive),–
c1cc[n+]2c(c1)-c1cccc[n+]1CC2,-2.74% (inactive),–
